# Assay results published in PubChem BioAssay (NCATS).
# Values joined by “and” are separate entries in the source; they are usually repeats but may differ in a detail not shown here. Equal values may be shown once. Records with an inconclusive call do not appear. Values without a mark were called inactive. Active and inactive are the calls of the source. Calls come from the whole dose curve; as a rule, active = well fitted curve in the direction sought with a large enough effect; inconclusive = small, poorly fitted or top-dose-only effect, or another doubt; inactive = no such curve, though single readings can be large; an effect the other way counts as inactive or inconclusive.
# What was measured:
# [1] = biological target: Cellular tumor antigen p53 (Homo sapiens) (UniProt P04637); assay: Primary qHTS for small molecule compounds that upregulate eGFP-tagged delta133p53alpha (in N-terminal) cells. (AID 2060322); conditions: NCI-H358 eGFP-delta133p53alpha fluorescence, 24 h; activation: stronger effect = higher value; note: nearly all actives have a fitted effect of over 75% in size; note: potency is the fitted concentration of half-maximal effect;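 for activation: cells pre-induced with doxycycline then dosed without doxycycline; series mostly up to about 56 µM; 0% = DMSO vehicle and 100% = reference activator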
# Chain of Cellular tumor antigen p53 (Homo sapiens) (P04637 whole entry, looked up): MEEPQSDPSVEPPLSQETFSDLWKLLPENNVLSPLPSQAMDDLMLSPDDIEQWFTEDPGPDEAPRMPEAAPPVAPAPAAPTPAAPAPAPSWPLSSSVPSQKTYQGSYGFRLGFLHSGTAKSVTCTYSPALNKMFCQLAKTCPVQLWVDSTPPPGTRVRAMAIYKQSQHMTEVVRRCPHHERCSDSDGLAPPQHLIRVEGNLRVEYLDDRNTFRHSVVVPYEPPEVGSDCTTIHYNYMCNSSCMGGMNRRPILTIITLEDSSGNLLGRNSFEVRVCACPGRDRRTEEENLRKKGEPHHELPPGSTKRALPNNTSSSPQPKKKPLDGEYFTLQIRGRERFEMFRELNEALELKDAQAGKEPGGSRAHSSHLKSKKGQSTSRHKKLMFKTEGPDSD
# Method in brief: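 NCI-H358 cells pre-induced 24 h with 10 ng/ml doxycycline for eGFP-delta133p53alpha, plated dox-free and exposed 24 h at 37C to titrated compounds. Fixed, Hoechst-stained; gated GFP peak intensity by laser scanning cytometry, normalized to DMSO (0%) and 57.5 uM 5-azacytidine (100%).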
# [2] = biological target: Aldehyde dehydrogenase, mitochondrial (Homo sapiens) (UniProt P05091); assay: qHTS for Inhibitors of the Aldehyde Dehydrogenase Family (ALDH2) Primary screen (AID 2061308);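 note: plate controls were vehicle for no effect and reference inhibitor for full effect; nearly all actives have a fitted effect of over 55% in size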
# [3] = biological target: Retinaldehyde dehydrogenase 3 (Homo sapiens) (UniProt P47895); assay: qHTS for Inhibitors of the Aldehyde Dehydrogenase Family (ALDH1A3) Primary screen (AID 2061315);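 note: plate controls were DMSO vehicle for no effect and reference inhibitor for full effect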
# [4] = BET inhibitor-based combinations targeting novel dependencies in MECOM-rearranged (r) AML: OCI-AML3 cell line (AID 2202232); conditions: Potency: OCI-AML3 viability; note: potency is the fitted concentration of half-maximal effect; nearly all actives have a fitted effect of over 35% in size
# Method in brief: (§1)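 Each compound was tested at eleven concentrations on cells seeded at 500/well. After two days' incubation, ATP-based luminescence reported viability; responses relative to DMSO and blank wells yielded AUC and cell-line-centred Z-AUC.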
# [5] = BET inhibitor-based combinations targeting novel dependencies in MECOM-rearranged (r) AML: MV-4-11 cell line (AID 2202233); note: nearly all actives have a fitted effect of over 45% in size; note: potency is the fitted concentration of half-maximal effect
# Method in brief: (§2)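 First, 500 cells per well were seeded; next, drugs were pinned as 11-point doses; then plates sat 48 hr in the incubator; finally CellTiter-Glo was added and luminescence read, with AUC and Z-AUC computed.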
# [6] = BET inhibitor-based combinations targeting novel dependencies in MECOM-rearranged (r) AML: HNT-34 cell line (AID 2202234); note: nearly all actives have a fitted effect of over 35% in size; note: potency is the fitted concentration of half-maximal effect
# Method in brief: as §2
# [7] = BET inhibitor-based combinations targeting novel dependencies in MECOM-rearranged (r) AML: UCSD-AML1 cell line (AID 2202235); note: nearly all actives have a fitted effect of over 40% in size; note: potency is the fitted concentration of half-maximal effect
# Method in brief: as §2
# [8] = BET inhibitor-based combinations targeting novel dependencies in MECOM-rearranged (r) AML: AML-191 cell line (AID 2202236; note: nearly all actives have a fitted effect of over 35% in size; note: potency is the fitted concentration of half-maximal effect)
# Method in brief: as §1
# [9] = BET inhibitor-based combinations targeting novel dependencies in MECOM-rearranged (r) AML: AML-194 cell line (AID 2202237; note: nearly all actives have a fitted effect of over 40% in size; note: potency is the fitted concentration of half-maximal effect)
# Method in brief: as §1
# [10] = BET inhibitor-based combinations targeting novel dependencies in MECOM-rearranged (r) AML: SET-2 cell line (AID 2202231); conditions: SET-2 AML cells viability, CellTiter-Glo luminescence, 48 h; viability: stronger effect = lower value, concentration not given here; note: nearly all actives have a fitted effect of over 35% in size; note: potency is the fitted concentration of half-maximal effect;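 for viability: plate controls were DMSO treated cells for no effect and wells without cells for full effect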
# Method in brief: as §1
Compound,activation [1],Potency [2],Potency [3],Potency [4],Potency [5],Potency [6],Potency [7],Potency [8],Potency [9],viability [10] [%],Potency [10],Potency [1]
CO[C@@H](C)Cn1c(=O)n(C)c2cnc3ccc(-c4cncc(C(C)(C)O)c4)cc3c21,-10.7%,inactive,inactive,1.18 µM (active),0.332 µM (active),0.372 µM (active),0.263 µM (active),0.235 µM (active),–,–,–,–
CC(C)[C@@H](CS(=O)(=O)C(C)C)N1C(=O)[C@@](C)(CC(=O)O)C[C@H](c2cccc(Cl)c2)[C@H]1c1ccc(Cl)cc1,0.955% and -3.88%,inactive,inactive,2.35 µM (active),1.86 µM (active),1.66 µM (active),1.86 µM (active),2.35 µM (active),2.35 µM (active),–,–,–
Cc1cccc(-c2[nH]c(CNc3ccccc3F)nc2-c2ccc3ncnn3c2)n1,-27.7%,inactive,inactive,–,–,–,inactive,–,inactive,100,–,–
O=C(O)c1ccc(CCCc2ccc(OCCc3ccc(F)cc3)cc2)o1,-3.57%,inactive,inactive,–,–,inactive,inactive,inactive,inactive,–,20.9 µM (active),–
CC1=C(C(=O)Nc2cc3cn[nH]c3cc2F)C(c2ccc(Cl)cc2F)N=C(c2ccnc(Cl)c2)N1 (stereo not drawn),-24.2% and 5.36%,inactive,inactive,16.6 µM (active),5.9 µM (active),–,–,–,–,–,–,–
Clc1cc2c(NC3CCCC3)nnc(-c3ccncc3)c2cc1Cl,-9%,inactive,inactive,0.468 µM (active),inactive,inactive,inactive,inactive,inactive,–,–,–
c1cc(-c2cnn3cc(-c4ccc(N5CCNCC5)cc4)cnc23)c2cccnc2c1,–,inactive,inactive,–,–,–,8.33 µM (active),4.68 µM (active),2.95 µM (active),–,5.25 µM (active),15.1 µM (active)
Clc1ccc(C2(c3ccc(-c4cn[nH]c4)cc3)CCNCC2)cc1,-10.3% and 1.79%,inactive,inactive,18.6 µM (active),4.17 µM (active),5.25 µM (active),–,18.6 µM (active),20.9 µM (active),–,–,–
CC1=C[C@@H]2[C@@H]([C@@H](O)C[C@@]3(C)[C@H]2C[C@@H](C)[C@]3(O)C(=O)CO)[C@@]2(C)Cc3cnn(-c4ccccc4)c3C=C12,-34.9%,inactive,inactive,18.6 µM (active),18.6 µM (active),18.6 µM (active),–,–,–,–,–,–
Cc1nn(Cc2ccccc2Cl)c(C)c1CN(C)CC(O)COc1ccc(Cl)cc1 (stereo not drawn),32.2%,inactive,inactive,16.6 µM (active),20.9 µM (active),20.9 µM (active),inactive,23.5 µM (active),–,–,–,–
CC(C)(O)c1cc2nc(-c3cnc(N)nc3)nc(N3CCOCC3)c2s1,18.8%,inactive,inactive,1.32 µM (active),1.32 µM (active),1.86 µM (active),0.332 µM (active),–,–,–,–,–
Cc1cc(Nc2cc(N3CCN(C)CC3)nc(Sc3ccc(NC(=O)C4CC4)cc3)n2)n[nH]1,60.2%,inactive,inactive,0.662 µM (active),0.132 µM (active),0.235 µM (active),4.68 µM (active),0.662 µM (active),0.934 µM (active),–,–,–
Nc1nccc(Oc2ccc(NC(=O)c3c[nH]cc(-c4ccc(F)cc4)c3=O)cc2F)c1Cl,–,inactive,inactive,20.9 µM (active),0.0372 µM (active),18.6 µM (active),–,9.34 µM (active),–,–,–,43.2 µM (active) and 30.1 µM (active)
CC(C)c1cc(CNc2nc(Nc3cc(C4CC4)[nH]n3)cc(N3CCN(C)CC3)n2)on1,–,inactive,inactive,4.68 µM (active),0.0742 µM (active),0.0934 µM (active),0.742 µM (active),0.0833 µM (active),0.0934 µM (active),–,–,4.26 µM (active)
Cc1c(F)cc(C(=O)NC2CC2)cc1-c1c(F)cn2c(C(C)(C)C)nnc2c1F,-8.93%,inactive,inactive,–,–,inactive,inactive,inactive,inactive,104,–,–
Cc1[nH]c(/C=C2\C(=O)Nc3ccc(F)cc32)c(C)c1C(=O)NCCN1CCCC1,–,inactive,inactive,8.11 µM (active),0.0323 µM (active),3.62 µM (active),8.11 µM (active),6.45 µM (active),7.23 µM (active),–,–,2.69 µM (active)
